Shown are actives, neighbours in structure and some others; about 19% of the full set was active somewhere.
DT40 TDP1 CPT = qHTS for Inhibitors of human tyrosyl-DNA phosphodiesterase 1 (TDP1): qHTS in cells in presence of CPT; chicken DT40 Tdp1-/-;hTDP1 cells + 20 nM CPT, ATP luminescence, 48 h; Potency, µM (top dose mostly 46.2 µM), without a hit: at the top dose activity change, negative = growth inhibition, usual class: inhibitors; 420,000 tested, 12% active; AID 686979, 2013; also: potency is read from the fitted curve at half-maximal effect; % is scaled to controls: 0 for no effect and ±100 for the full control effect; nearly all actives have a fitted effect of over 55% in size
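Cell growth measured by CellTiter-Glo luminescence after a minimum 48 h, 37 C compound exposure with 20 nM CPT in Tdp1-knockout DT40 cells stably expressing hTDP1, seeded 400/well; qHTS titration format.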
TDP1 cell noCPT = qHTS for Inhibitors of human tyrosyl-DNA phosphodiesterase 1 (TDP1): qHTS in cells in absence of CPT. Potency, µM (highest dose often 46.2 µM), for inactives: at the highest dose activity change, negative = growth inhibition, most hits filed as inhibitors. AID 686978, 2013. 420,000 tested, 15% active. DT40 Tdp1-/- hTDP1 cells, no CPT, ATP luminescence, 48 h; also: potency is read from the fitted curve at half-maximal effect; % is scaled to controls: 0 for no effect and ±100 for the full control effect; nearly all actives have a fitted effect of over 55% in size
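Cells were dispensed at 400 per well, compounds added by pin tool, plates incubated ≥48 hr at 37 °C, then CellTiter-Glo added for 30 min at room temperature before luminescence reading. Line: DT40 Tdp1-/- complemented with hTDP1; camptothecin omitted.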
IL1B secr inh = qHTS for Inhibitors of Inflammasome Signaling: IL-1-beta AlphaLISA Primary Screen; THP-1 LPS/ATP IL-1B secretion, AlphaLISA, 16 h; hits give low values; activity change, % at 57.5 µM; 360,000 tested, 4.7% active; AID 743279, 2014; in the data active = activity change below about -50%; inconclusive = mostly about -30% to -49%; also: % is scaled to controls: 0 for no effect and ±100 for the full control effect
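THP-1 cells pretreated 1 hr with compounds (up to 57.5 uM final), then stimulated with LPS (250 ng/mL final) plus ATP (1.25 mM final); secreted IL-1B measured by AlphaLISA after 16 hr, decreased signal indicating inhibition.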
TDP1 inh = qHTS Assay for Inhibitors of Tyrosyl-DNA Phosphodiesterase (TDP1); Tyrosyl-DNA phosphodiesterase 1 (Homo sapiens), Q9NUW8; AID 485290, 2010; recombinant TDP1, AlphaScreen DNA substrate cleavage; 350,000 tested, 0.28% active; Potency, µM (highest dose often 130 µM), inactives show top-dose activity change, negative = inhibition, actives largely listed as inhibitors; also: potency is read from the fitted curve at half-maximal effect; % is scaled to controls: 0 for no effect and ±100 for the full control effect; nearly all actives have a fitted effect of over 40% in size
Target sequence (Q9NUW8 whole entry, looked up): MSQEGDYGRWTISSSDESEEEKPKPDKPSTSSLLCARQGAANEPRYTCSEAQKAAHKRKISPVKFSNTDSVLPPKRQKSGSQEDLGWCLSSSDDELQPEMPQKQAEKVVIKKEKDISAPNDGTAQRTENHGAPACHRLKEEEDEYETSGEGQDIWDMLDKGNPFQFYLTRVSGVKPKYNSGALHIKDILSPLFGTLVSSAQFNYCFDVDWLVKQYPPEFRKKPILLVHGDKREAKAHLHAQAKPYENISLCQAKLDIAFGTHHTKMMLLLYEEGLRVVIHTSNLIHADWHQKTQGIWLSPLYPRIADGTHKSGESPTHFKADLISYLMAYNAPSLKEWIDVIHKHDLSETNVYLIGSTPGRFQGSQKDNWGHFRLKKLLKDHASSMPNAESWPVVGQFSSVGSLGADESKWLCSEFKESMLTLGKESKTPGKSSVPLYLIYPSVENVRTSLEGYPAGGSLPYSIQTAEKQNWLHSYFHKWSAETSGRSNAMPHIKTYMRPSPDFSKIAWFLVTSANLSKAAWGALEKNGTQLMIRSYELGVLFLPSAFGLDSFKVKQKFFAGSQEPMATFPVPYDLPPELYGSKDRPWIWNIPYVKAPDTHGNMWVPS
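Here, a 5' biotin and 3' phosphotyrosine-FITC DNA oligonucleotide reports Tdp1 activity: intact substrate bridges AlphaScreen beads, while cleavage leaves a 3' phosphate and drops signal. All incubations at room temperature.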
HepG2 tox = qHTS for Inhibitors of TGF-b: Cytotox Counterscreen; HepG2 CAGA-GFP viability, ATP luminescence, 18 h; Potency, µM (top dose mostly 46.1 µM), without a hit: top-dose activity change, negative = cytotoxicity, most hits filed as cytotoxic; 410,000 tested, 0.76% active; AID 588856, 2011; also: potency is read from the fitted curve at half-maximal effect
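CellTiter-Glo luminescence gave cytotoxicity after 18 hours at 37 degrees C. The cells were HepG2 CAGA-GFP in 1% FBS DMEM, stimulated with 500 pg/mL TGF-beta after compound addition. %Activity was normalised to no-cell wells (complete cell-killing) and DMSO (no toxicity), and curves were fitted and classified.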
TGFb SMAD3 inh = qHTS for Inhibitors of TGF-b | AID 588855, 2011 | Potency, µM (series often up to 46.1 µM), for the others: top-dose activity, negative = inhibition, most hits filed as inhibitors | HepG2 CAGA-GFP TGF-b/SMAD3 reporter, GFP fluorescence, 18 h; TGF-beta stimulated, 500 pg/mL final | 410,000 tested, 1.2% active; also: potency is read from the fitted curve at half-maximal effect; % is scaled to controls: 0 for no effect and ±100 for the full control effect; nearly all actives have a fitted effect of over 65% in size
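Using HEPG2 CAGA-GFP reporter cells at 1000 cells/well, we pinned test compounds, stimulated with recombinant TGF-beta (500 pg/mL final) and measured total well GFP after 18 h.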
The depositor's hits bear a star; u = inconclusive; x = not tested or not shown; ! = not confirmed by another sample; [ ] = dose if it differs, or a comment. Unless noted, calls follow the shape of the dose curve; as a rule, active = well fitted curve in the direction sought with a large enough effect; inconclusive = small, poorly fitted or top-dose-only effect, or another doubt; inactive = no such curve, though single readings can be large; an effect the other way counts as inactive or inconclusive.

SMILES	DT40 TDP1 CPT	TDP1 cell noCPT	IL1B secr inh	TDP1 inh	HepG2 tox	TGFb SMAD3 inh
O=C(Oc1ccccc1)N1CCC2(CCN(Cc3nccs3)CC2)CC1	-29%	u	x	x	x	x
CN1CCN(c2cn[nH]c(=O)c2Cl)CC1	-2%	-2%	19	5%	-3%	5%
Cc1ccccc1OCCN=Cc1c(O)n(C)c(=O)n(C)c1=O	u	21µM*	26	2%	-27%	-7%
CCOC(=O)c1ccc(NC(=O)Nc2cc3c(cc2N2CCCCC2)n(CC)c(=O)n3CC)cc1	12µM*	10µM*	x	2%	-2%	u
NCC(=O)c1ccc(Cl)c(Cl)c1	u	u	x	x	-46%	u
COc1ccccc1OP(=O)(Nc1cccnc1)Oc1ccccc1OC	u	12µM*	3	-1%	-21%	-8%
c1cncc([C@@H]2CCCCN2)c1	u	u	x	7%	x	x
CC(C)[C@@H]1CN[C@H](C(=O)O)[C@@H]1CC(=O)O	-1%	-16%	x	12%	x	x
OC(c1ccccc1)(c1ccc(Cl)cc1)C1CN2CCC1CC2 (stereo not drawn)	16µM*	18µM*	-70*	6%	-66%	0%
O=[N+]([O-])c1ccccc1-c1cc(-c2ccccc2)cc(-c2ccccc2)[n+]1Cc1ccccc1Cl	0.65µM*	0.73µM*	0	4%	-40%	u
CCOc1cc2c(cc1OCC)-n1cccc1C(c1ccc(C)cc1C)NC2 (stereo not drawn)	u	u	-90*	x	-17%	u
Cc1ccc(S(=O)(=O)N2CC3CC(C2)c2cccc(=O)n2C3)cc1 (stereo not drawn)	-13%	-13%	2	3%	3%	18%
O=C(N/N=C/c1c(O)n(Cc2ccc(F)cc2)c(=O)[nH]c1=O)c1ccccc1O	13µM*	u	35	11%	21%	-15%
COc1ccc(CNCCc2ccc3c(c2)OCO3)cc1Br	u	21µM*	0	x	-2%	2%
CCOC(=O)[C@]12Cc3cc(C)ccc3[C@H]1N(C1CCCCC1)C(=O)c1cc(OC)ccc12	1.2µM*	1µM*	-111*	x	x	x
CC/C(=C(\c1ccc(O)cc1)c1ccc(OCCN(C)C)cc1)c1ccccc1	u	15µM*	12	9%	-97%	u
COc1ccc(CCNC(=O)c2ccc3c(c2)N(Cc2cccc(Cl)c2)C(=O)CS3)cc1OC	21µM*	23µM*	x	-3%	-17%	0%
COc1ccc(CNc2oc(-c3cccc4ccccc34)nc2P(=O)(OC)OC)cc1	u	u	-24	1%	-7%	u
CC(C)(C)NC[C@H](O)c1ccc(O)cc1Cl	6%	-2%	x	x	x	x
CCCCCCC(=O)N/N=C/c1c(O)n(CCc2ccccc2)c(=O)[nH]c1=O	u	18µM*	9	10%	-13%	-18%
CCOc1cc(-c2c(C#N)c(=O)[nH]c3c2c(C)nn3-c2ccc(F)cc2)ccc1O	-13%	-15%	11	-1%	-12%	u
CCOc1ccc(Cn2c(=O)oc3ccc(C)cc32)cc1OC	u	u	-12	0%	-21%	-11%
CCOc1ccc(/C=C/C(=O)C(C(N)=O)=C2SCCS2)cc1	u	u	-5	-3%	-1%	u
